Source: PubChem BioAssay (National Center for Advancing Translational Sciences (NCATS))
Tb PFK block: inhibitors of T. brucei phosphofructokinase | Potency, µM (doses to about 57.5 µM), for inactives: at the top dose activity, negative = inhibition, actives largely listed as inhibitors | T. brucei PFK, ADP-Glo luminescence | 330,000 tested, 0.17% active;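 note: potency is the fitted concentration of half-maximal effect; 0% = uninhibited 1x PFK enzyme wells and -100% = no-enzyme wells; nearly all actives have a fitted effect of over 60% in size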
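ADP-Glo luminescence quantified ADP after 45 min at room temperature, with 1.25 nM T. brucei PFK, 0.1 mM ATP and 0.5 mM fructose-6-phosphate in pH 8.0 TEA buffer. qHTS titrations up to 57 µM; curves classified by quality.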
PGK inhibitor: T. brucei PGK inhibition | PGK/GAPDH coupled, Kinase-Glo luminescence, 60 min | P07378 | 380,000 tested, 0.043% active | AID 602233 | Potency, µM (doses to about 57.5 µM), inactives show at the top dose activity change, negative = inhibition, actives largely listed as inhibitors; note: potency is the fitted concentration of half-maximal effect; nearly all actives have a fitted effect of over 60% in size
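Luminescent ATP detection (Kinase-Glo Plus) follows a 60-minute room-temperature incubation, with wells lacking PGK as controls. Buffer: 100 mM TEA (pH 7.6), 5 mM MgCl2, 0.01% Tween-20. Coupling enzyme GAPDH (100 nM final) supplies unstable 1,3-BPG in-well.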
Pin1 inhibitor: blocks the human prolyl isomerase Pin1; Potency, µM (top dose mostly 115 µM), inactives show at the top dose activity, negative = inhibition, hits mostly inhibitors; Pin1 FP peptide displacement, HiFluor488, 10 min; Q13526; AID 504891; 390,000 tested, 0.009% active; active = well fitted inhibition curve with a large enough effect in the polarisation, with a control signal flat, not every such curve was filed as active; inconclusive = small, poorly fitted or top-dose-only effect, or effect the other way, or a change in a side signal; inactive = no such curve, though single readings can be large or run the other way; the % refers to the polarisation; note: potency is the fitted concentration of half-maximal effect
Target sequence (Q13526 whole entry, looked up): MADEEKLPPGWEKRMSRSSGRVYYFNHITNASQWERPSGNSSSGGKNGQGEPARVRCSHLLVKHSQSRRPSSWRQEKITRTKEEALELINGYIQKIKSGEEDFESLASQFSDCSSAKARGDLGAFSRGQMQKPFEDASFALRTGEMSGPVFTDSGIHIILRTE
PI4K2A inh: PI4K2A (human) kinase inhibition; Q9BTU6; purified PI4K2A, ADP-Glo luminescence, 1 h; active compounds read low; activity change, negative = inhibition, % at 76.9 µM; 420,000 tested, 0.13% active; in the data active = activity change below about -50%; inconclusive = mostly about -30% to -49%;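 note: -100% = wells without enzyme as full effect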
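PI4K2A activity was measured by ADP-Glo luminescence: enzyme (4 ug/mL stock) and phosphatidylinositol (1.2 mM stock) in Tris pH 7.5/MgCl2/EGTA/Triton X-100 buffer were reacted with ATP (300 microM stock) for one hour at ambient temperature.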
PI5P4K alpha inh: PI5P4K alpha (human) kinase inhibition. P48426. PI5P4Kalpha enzyme, ADP-Glo luminescence, 60 min; active compounds read low. max response, %. 330,000 tested, 1.2% active. AID 652105; active = max response of -50% or lower; inconclusive = between -30% and -50%; inactive = -30% or higher; note: value at the top dose of about 77 µM
Target sequence (P48426 whole entry, looked up): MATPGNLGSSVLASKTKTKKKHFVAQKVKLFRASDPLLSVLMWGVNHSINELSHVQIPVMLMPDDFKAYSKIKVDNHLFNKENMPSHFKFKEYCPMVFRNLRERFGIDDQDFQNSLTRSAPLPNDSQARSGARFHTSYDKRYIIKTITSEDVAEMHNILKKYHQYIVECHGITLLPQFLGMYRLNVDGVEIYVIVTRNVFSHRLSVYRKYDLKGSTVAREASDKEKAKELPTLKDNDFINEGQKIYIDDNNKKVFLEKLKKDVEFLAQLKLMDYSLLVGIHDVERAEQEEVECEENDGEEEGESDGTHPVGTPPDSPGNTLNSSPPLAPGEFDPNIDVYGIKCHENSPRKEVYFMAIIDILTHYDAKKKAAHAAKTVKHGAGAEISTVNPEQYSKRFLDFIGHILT
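ADP-Glo luminescence end-point read after a 60 min room-temperature kinase reaction of PI5P4Kalpha plus substrate, initiated with ATP at 5 microM final. Buffer: 0.038 M HEPES pH 7.4, EGTA, 0.1% CHAPS, 5% DMSO.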
Active calls of the source: *; i = inactive; ? = inconclusive; . = no result shown. The full list was thinned out, with hits kept by preference. Unless noted, calls come from the whole dose curve; as a rule, active = well fitted curve in the direction sought with a large enough effect; inconclusive = small, poorly fitted or top-dose-only effect, or another doubt; inactive = no such curve, though single readings can be large; an effect the other way counts as inactive or inconclusive. Unless noted, % is set by controls: 0 for no effect and ±100 for the full control effect.

SMILES	Tb PFK block	PGK inhibitor	Pin1 inhibitor	PI4K2A inh	PI5P4K alpha inh
Nc1ncnc2c1ncn2[C@@H]1O[C@H](COP(=O)(O)CP(=O)(O)O)[C@@H](O)[C@H]1O	.	-7%	-4%	-54*	-6
CN(C)c1ccc(C=C2C(=O)NC(=S)NC2=O)cc1	.	-3%	-10%	-5	-72*
Cc1[nH]c2ccccc2c1P(=S)(c1ccccc1)c1ccccc1	.	.	-2%	.	.
O=C1NC(=O)C(=Cc2ccc(OCCOc3ccc([N+](=O)[O-])cc3)cc2)C(=O)N1	-21%	-18%	0%	-24	-63*
O=C(c1ccc2c(c1)N(Cc1ccc(F)cc1Cl)C(=O)c1ccccc1S2)N1CCC2(CC1)OCCO2	.	5%	21%	-6	.
CCC(=O)OC1(c2ccccc2)CCN(C)CC1	.	.	.	i	.
Cc1cccc(-c2nn3c(=O)cc(CN4CCN(C(=O)COc5ccc(Cl)cc5)CC4)nc3s2)c1	.	-8%	4%	-4	.
C=CCN1C(=O)/C(=C/c2ccc(Br)s2)C(=O)NC1=S	-7%	-2%	?	-6	-94*
O=C(CN1C(=O)[C@@H](Cc2ccc(O)cc2)N=C(c2ccccc2)c2ccccc21)NC1CCCCC1	.	.	.	-1	.
Cc1cccc(N2C(=O)NC(=O)/C(=C/c3ccc([N+](=O)[O-])o3)C2=O)c1	?	?	?	-13	-78*
Nc1ccc(N)cc1	.	.	.	-21	.
COc1cc([C@@H]2c3cc4c(cc3C[C@H]3COC(=O)[C@@H]32)OCO4)cc(OC)c1O	.	.	2%	.	.
CCCC1=Nc2cc(C(=O)NCCCN(CC)CC)ccc2Sc2ccccc21	.	i	-2%	-8	.
CN1C(=O)C(=Cc2coc3ccccc3c2=O)C(=O)N(C)C1=O	0%	-5%	-12%	-15	-73*
Oc1c(Br)c(Br)c(Br)c(Br)c1Br	-24%	?	?	1	-60*
CN(C)C1C(=O)C(C(N)=O)=C(O)C2(O)C(=O)C3=C(O)c4c(O)cccc4C(C)(O)C3C(O)C12 (stereo unspecified)	?	i	0%	-17	-54*
O=C1NC(=O)N(CCc2ccc(F)cc2)C(=O)/C1=C\C=C\c1ccccc1	-1%	-4%	10%	-6	-4
COc1ccc(Cc2c(O)[nH]c(=S)[nH]c2=O)cc1	1%	7%	6%	0	-56*
N=C1/C(=C/c2ccc(OC(=O)c3ccco3)cc2)C(=O)N=C2SC=CN12	5%	4%	26%	-5	?
CN(C)c1ccc(/C=C/C=C2/C(=O)NC(=O)N(c3ccccc3)C2=O)cc1	?	?	?	-27	-78*
COc1ccc(/C=C2\C(=O)NC(=S)N(C)C2=O)cc1C	-4%	10µM*	.	?	-57*
O=c1cc(-c2ccc(O)cc2)oc2c(C3O[C@H](CO)[C@@H](O)[C@H](O)[C@H]3O)c(O)cc(O)c12 (stereo partly specified)	-26%	-6%	?	-4	-73*
COc1ccc(CCn2c(O)c(/C=N/NC(=O)c3ccncc3)c(=O)[nH]c2=O)cc1OC	0%	-6%	8%	-2	-82*
CCCNC(=O)N1[C@H]2CC[C@@H]1C(C(=O)OC)=C(c1c(C)noc1C)C2	3%	i	-10%	-2	3
O=C(COC(=O)Cc1ccccc1)Nc1ccc(SC(F)F)cc1	0%	-2%	-2%	4	-9
SMILES	Tb PFK block	PGK inhibitor	Pin1 inhibitor	PI4K2A inh	PI5P4K alpha inh
O=C1NC(=O)N(Cc2ccco2)C(=O)/C1=C/C=C/c1ccco1	30µM*	?	?	?	-83*
CCN(CC)c1ccc(C=C2C(=O)NC(=S)NC2=O)cc1	?	.	0%	-19	-62*
CCOC(=O)C1=Nc2ccccc2/C1=C\c1c(O)n(C)c(=O)n(C)c1=O	9%	-4%	28%	?	-64*
COC(=O)C1=C[C@H]([C@@H](C)[C@H](OC)c2ccccc2Br)[C@@H]2[C@H]1c1ccccc1N2C	.	.	.	0	.
O=C1CC(c2c(F)cccc2Cl)c2c(c3ccccc3oc2=O)O1 (stereo unspecified)	.	.	-14%	5	.
CC1(C)C(C=C(Cl)Cl)C1C(=O)OC(C#N)c1cccc(Oc2ccccc2)c1 (stereo unspecified)	.	.	.	-2	.
Cc1cc(/C=C2\C(=O)NC(=O)N(Cc3ccco3)C2=O)c(C)n1-c1ccc(O)cc1	-20%	-25%	?	?	-83*
Cc1cc(C)cc(N2C(=O)NC(=O)/C(=C/c3cccn3-c3ccc(Cl)cc3)C2=O)c1	-4%	-6%	23%	-24	-26
S=C(SSC(=S)N1CCCCC1)N1CCCCC1	.	.	.	1	.
Cc1ccccc1OCC(=O)N1CCN(CCc2ccccn2)CC1	.	-4%	-5%	0	.
CCC(C)N1C(=O)/C(=C\c2cc3c4c(c2)CCCN4CCC3)C(=O)NC1=S (stereo unspecified)	11%	-3%	3%	-7	?
COC(=O)C1=C(c2c(C)noc2C)C[C@@H]2CC[C@H]1N2C(=O)NCCO	-2%	-11%	-4%	-53*	7
Cn1cccc1/C=C1\C(=O)NC(=O)N(Cc2ccco2)C1=O	-15%	?	?	-17	-80*
Cc1ccc(N2C(=O)NC(=O)/C(=C\c3cc(C)n(-c4cc(C(=O)O)cc(C(=O)O)c4)c3C)C2=O)cc1	-8%	?	.	-6	-52*
Cc1cc(/C=C2\C(=O)NC(=O)N(Cc3ccccc3Cl)C2=O)c(C)n1-c1ccc(C(=O)O)cc1	-20%	?	15%	4	-52*
c1ccc(-c2nc(N3CCOCC3)s[n+]2-c2ccccc2)cc1	16%	-7%	0%	-3	-67*
CC(C(=O)c1ccccc1)N(C)C (stereo unspecified)	.	.	.	-1	.
CN1C(=O)/C(=C/c2ccc(N3CCCCCC3)o2)C(=O)NC1=S	1%	-16%	?	-8	-14
CCCCOc1ccc(C(C)=O)cc1Cc1c(O)[nH]c(=S)[nH]c1=O	-1%	i	-6%	2	-14
Nc1c(Cl)c(Cl)c(Cl)c(Cl)c1Cl	.	.	.	i	.
CC(C)CN(CC(C)C)c1ccc(C=C2C(=O)NC(=S)NC2=O)cc1[N+](=O)[O-]	-13%	-11%	.	-12	-101*
O=C(O)CCC(=O)NCCC1=c2ccccc2=N/C1=C\c1c(O)n(Cc2ccc(F)cc2)c(=S)[nH]c1=O	?	-6%	-8%	-8	-85*
CN(Cc1ccc(OC(F)F)cc1)Cc1nc2c(Br)cc(Br)cc2c(=O)[nH]1	2%	7%	34%	7	18
CCN1CCN(c2ccc([N+](=O)[O-])cc2C=C2C(=O)NC(=O)NC2=O)CC1	-18%	i	1%	-3	-27
